Source: PubChem BioAssay (NCATS)
Peptide text beside a SMILES is read from it.

Experiment: Confirmation and Secondary Assay for Modulators of Hemoglobin Beta Chain Splicing at IVS2 654 locus (AID 910);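 further: HeLa cells stably carrying EGFP split by mutant beta-globin IVS2-654 intron; per-well total GFP intensity by laser scanning cytometry after 2-day treatment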
Conditions: HeLa EGFP-654 splicing reporter, GFP fluorescence, 48 h; series mostly up to 46.1 µM; activation (splicing correction): at the top concentration
Method in brief: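 Readout: per-well total peak green fluorescence (488 nm ex, 500–520 nm em) from objects 5–250 µm, reflecting correct splicing of an EGFP-654 reporter. Compounds were applied for 2 days at 37 °C to overnight-plated HeLa EGFP-654 cells; controls were DMSO and 500 nM IVS2-654 PNA.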
Further: % of control where 0% means no effect.

Activation (splicing correction), inactive:
CN(C)CCCOC1C(C(O)CO)OC2OC(C)(C)O[C@@H]21 (some centres undefined) 2.27%, CCC(C)C(=O)OC1CCC=C2C=CC(C)C(CCC3CC(O)CC(=O)O3)[C@@H]21 (some centres undefined) 2.3% [at 38.3 µM], CC(=O)OC1CCC2C3CCc4cc(O)ccc4C3CCC12C (centres undefined) 0.785%, CC[C@@]12CCCN3CCc4c(n(c5ccccc45)[C@](O)(C(=O)OC)C1)C32 (some centres undefined) 8.85%, NC(C(=O)O)[C@@H]1CC(Cl)=NO1 (some centres undefined) 4.21%, CN1CC(=O)N=C1N 1.66% [at 38.3 µM], OCC1OC([S-])[C@H](O)C(O)C1O.[Au+] (some centres undefined) 9.6%, CC(C)C1CCC(C(=O)NC(Cc2ccccc2)C(=O)O)CC1 (centres undefined) -3.55%, CCC(CCC(C)C1CCC2C3CC=C4CC(O)CC[C@@]4(C)C3CC[C@@]12C)C(C)C (some centres undefined) 1.38% [at 38.3 µM], C[C@]12CCC(=O)C=C1CCC1C2C(=O)C[C@]2(C)C1CC[C@]2(O)C(=O)CO (some centres undefined) -1.6% [at 38.3 µM], OCC1O[C@H](OC2C(CO)O[C@@](O)(CO)C2O)C(O)C(O)C1O (some centres undefined) 5.12%, CC1(C)OC2CO[C@]3(COS(N)(=O)=O)OC(C)(C)OC3C2O1 (some centres undefined) 0.526%, CC1(C)OC2CC(=O)OC[C@@]23C1CC(=O)[C@]1(C)C3CC[C@@]2(C)C(c3ccoc3)OC(=O)C3O[C@@]321 (some centres undefined) -0.441% [at 38.3 µM], CC1=C(CCC(=O)O)c2cc3nc(cc4[nH]c(cc5[nH]c(cc1n2)c(C)c5C(C)O)c(C)c4C(C)O)C(C)=C3CCC(=O)O (centres undefined) -1.59% [at 38.3 µM], CCOC(=O)C1=CC(OC(CC)CC)C(NC(C)=O)C(N)C1 (centres undefined) 0.842%, COC1C=CO[C@@]2(C)Oc3c(C)c(O)c4c(O)c(c5c(nc6cc(C)ccn65)c4c3C2=O)NC(=O)/C(C)=C\C=CC(C)C(O)[C@@H](C)C(O)C(C)[C@@H](OC(C)=O)C1C (some centres undefined) 0.409% [at 38.3 µM], COC(=O)C(Cc1ccccc1)NC(=O)C(N)CC(=O)O (stereo not drawn) (H-Asp-Phe-OMe; configuration not given here) 5.76%, C[C@]12C=CC(=O)C=C1CCC1C2C(O)C[C@]2(C)C1CC[C@]2(O)C(=O)CO (some centres undefined) 3.27%, CC1(C)S[C@H]2C(NC(=O)[C@@H](N)c3ccc(O)cc3)C(=O)N2[C@@H]1C(=O)O (some centres undefined) 4.39%, CC(C)=CCC[C@](C)(O)C1CC=C(C)CC1 (some centres undefined) 4.64%, CO[C@]12C(COC(N)=O)C3=C(C(=O)C(C)=C(N)C3=O)N1CC1NC12 (some centres undefined) 3.22%, Cc1cc(O)c(C=O)c2c1C(=O)Oc1c(C)c(O)c3c(c1O2)C(O)OC3=O (centres undefined) 15.7%, CC(=O)N[C@H](CC(C)C)C(=O)O -3.04%, COc1c(O)cc(O)cc1O 4.8%, COc1ccc2cc(C(C)CO)ccc2c1 (centres undefined) -0.124%, COC1C=CO[C@@]2(C)Oc3c(C)c(O)c4c(O)c(c(C=NN5CCN(C)CC5)c(O)c4c3C2=O)NC(=O)/C(C)=C\C=CC(C)C(O)[C@@H](C)C(O)C(C)[C@H](OC(C)=O)C1C (some centres undefined) -5.4%, CC1CCC(C(C)C)C(=O)C1 (centres undefined) 0.804% [at 38.3 µM], CNC1CC(N)[C@H](O)[C@@H](O[C@@H]2OC(CO)C3OC4(OC(C(N)CO)C(O)C(O)C4O)O[C@@H]3[C@H]2O)C1O (some centres undefined) -2.74% [at 38.3 µM], CCCC(=O)O[C@]1(C(=O)CO)CCC2[C@@H]3CCC4=CC(=O)CC[C@]4(C)C3C(O)C[C@]21C (some centres undefined) 5.3%, CC(=O)[C@]1(O)CCC2C3C=C(Cl)C4=CC(=O)C5CC5[C@@]4(C)C3CC[C@]21C (some centres undefined) 0.805%, Cc1cc(O)c(C=O)c2c1C(=O)Oc1c(COC(=O)/C=C/C(=O)O)c(O)c(C(=O)O)c(C)c1O2 15.9%, CC(=O)N[C@@H]1C(O)OC(CO)C(O)C1O (some centres undefined) 8.63%, C/C1=C2N=C(/C=C3N=C(/C(C)=C4\[N-]C(C)(C5N=C1C(C)(CCC(=O)NCC(C)OP(=O)([O-])O[C@H]1C(O)C(n6cnc7cc(C)c(C)cc76)O[C@@H]1CO)C5CC(N)=O)C(C)(CC(N)=O)C4CCC(N)=O)C(C)(CC(N)=O)C\3CCC(N)=O)C(C)(C)C/2CCC(N)=O.[CH2-]C1OC(n2cnc3c(N)ncnc32)C(O)C1O.[Co] (some centres undefined) 19.2%, O=C1OC(CO)C(O)C(O)C1O (centres undefined) 4%, CNC1C(OC2C(O[C@@H]3C(O)C(O)[C@@H](N=C(N)N)C(O)C3N=C(N)N)OC(C)[C@@]2(O)CO)OC(CO)C(O)C1O (some centres undefined) 3.36%, COc1cc(C2c3cc4c(cc3C(O[C@@H]3OC5COC(c6cccs6)OC5C(O)C3O)C3COC(=O)C23)OCO4)cc(OC)c1O (some centres undefined) 3.25%, Nc1nc2ncc(CNc3ccc(C(=O)NC(CCC(=O)O)C(=O)O)cc3)nc2c(=O)[nH]1 (centres undefined) 4.15%

Experiment: Confirmation and Secondary Assay for Modulators of Hemoglobin Beta Chain Splicing at IVS2 705 locus (AID 930);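 further: HeLa cells stably expressing the EGFP-705 splicing reporter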
Conditions: HeLa EGFP-705 splicing reporter, GFP fluorescence, 48 h; series mostly up to 46.1 µM; activation: at the top concentration
Method in brief: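 Restored EGFP fluorescence after 2-day compound exposure reports splicing correction in IVS2-705 EGFP reporter HeLa cells; positive control was 500 nM splice-blocking PNA oligo. Signal measured as well total peak GFP intensity (488 nm excitation).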

activation, inactive:
CN(C)CCCOC1C(C(O)CO)OC2OC(C)(C)O[C@@H]21 (some centres undefined) 0.77%, CCC(C)C(=O)OC1CCC=C2C=CC(C)C(CCC3CC(O)CC(=O)O3)[C@@H]21 (some centres undefined) 0.73% [at 38.3 µM], CC(=O)OC1CCC2C3CCc4cc(O)ccc4C3CCC12C (centres undefined) 0.258%, CC[C@@]12CCCN3CCc4c(n(c5ccccc45)[C@](O)(C(=O)OC)C1)C32 (some centres undefined) -0.442%, NC(C(=O)O)[C@@H]1CC(Cl)=NO1 (some centres undefined) 1.25%, CN1CC(=O)N=C1N 0.288% [at 38.3 µM], OCC1OC([S-])[C@H](O)C(O)C1O.[Au+] (some centres undefined) 0.147%, CC(C)C1CCC(C(=O)NC(Cc2ccccc2)C(=O)O)CC1 (centres undefined) 0.885%, CCC(CCC(C)C1CCC2C3CC=C4CC(O)CC[C@@]4(C)C3CC[C@@]12C)C(C)C (some centres undefined) 0.903% [at 38.3 µM], C[C@]12CCC(=O)C=C1CCC1C2C(=O)C[C@]2(C)C1CC[C@]2(O)C(=O)CO (some centres undefined) 0.9% [at 38.3 µM], OCC1O[C@H](OC2C(CO)O[C@@](O)(CO)C2O)C(O)C(O)C1O (some centres undefined) 0.385%, CC1(C)OC2CO[C@]3(COS(N)(=O)=O)OC(C)(C)OC3C2O1 (some centres undefined) -0.806%, CC1(C)OC2CC(=O)OC[C@@]23C1CC(=O)[C@]1(C)C3CC[C@@]2(C)C(c3ccoc3)OC(=O)C3O[C@@]321 (some centres undefined) 0.867% [at 38.3 µM], CC1=C(CCC(=O)O)c2cc3nc(cc4[nH]c(cc5[nH]c(cc1n2)c(C)c5C(C)O)c(C)c4C(C)O)C(C)=C3CCC(=O)O (centres undefined) -1.07% [at 38.3 µM], CCOC(=O)C1=CC(OC(CC)CC)C(NC(C)=O)C(N)C1 (centres undefined) -0.389%, COC1C=CO[C@@]2(C)Oc3c(C)c(O)c4c(O)c(c5c(nc6cc(C)ccn65)c4c3C2=O)NC(=O)/C(C)=C\C=CC(C)C(O)[C@@H](C)C(O)C(C)[C@@H](OC(C)=O)C1C (some centres undefined) 0.961% [at 38.3 µM], COC(=O)C(Cc1ccccc1)NC(=O)C(N)CC(=O)O (stereo not drawn) (H-Asp-Phe-OMe; configuration not given here) 3.76%, C[C@]12C=CC(=O)C=C1CCC1C2C(O)C[C@]2(C)C1CC[C@]2(O)C(=O)CO (some centres undefined) 5.37%, CC1(C)S[C@H]2C(NC(=O)[C@@H](N)c3ccc(O)cc3)C(=O)N2[C@@H]1C(=O)O (some centres undefined) -0.138%, CC(C)=CCC[C@](C)(O)C1CC=C(C)CC1 (some centres undefined) 1.13%, CO[C@]12C(COC(N)=O)C3=C(C(=O)C(C)=C(N)C3=O)N1CC1NC12 (some centres undefined) 0.205%, Cc1cc(O)c(C=O)c2c1C(=O)Oc1c(C)c(O)c3c(c1O2)C(O)OC3=O (centres undefined) 0.395%, CC(=O)N[C@H](CC(C)C)C(=O)O 1.43%, COc1c(O)cc(O)cc1O 2.48%, COc1ccc2cc(C(C)CO)ccc2c1 (centres undefined) 1.04%, COC1C=CO[C@@]2(C)Oc3c(C)c(O)c4c(O)c(c(C=NN5CCN(C)CC5)c(O)c4c3C2=O)NC(=O)/C(C)=C\C=CC(C)C(O)[C@@H](C)C(O)C(C)[C@H](OC(C)=O)C1C (some centres undefined) 0.908%, CC1CCC(C(C)C)C(=O)C1 (centres undefined) 0.739% [at 38.3 µM], CNC1CC(N)[C@H](O)[C@@H](O[C@@H]2OC(CO)C3OC4(OC(C(N)CO)C(O)C(O)C4O)O[C@@H]3[C@H]2O)C1O (some centres undefined) -0.659% [at 38.3 µM], CCCC(=O)O[C@]1(C(=O)CO)CCC2[C@@H]3CCC4=CC(=O)CC[C@]4(C)C3C(O)C[C@]21C (some centres undefined) -1.14%, CC(=O)[C@]1(O)CCC2C3C=C(Cl)C4=CC(=O)C5CC5[C@@]4(C)C3CC[C@]21C (some centres undefined) 1.5%, Cc1cc(O)c(C=O)c2c1C(=O)Oc1c(COC(=O)/C=C/C(=O)O)c(O)c(C(=O)O)c(C)c1O2 1.77%, CC(=O)N[C@@H]1C(O)OC(CO)C(O)C1O (some centres undefined) 0.559%, C/C1=C2N=C(/C=C3N=C(/C(C)=C4\[N-]C(C)(C5N=C1C(C)(CCC(=O)NCC(C)OP(=O)([O-])O[C@H]1C(O)C(n6cnc7cc(C)c(C)cc76)O[C@@H]1CO)C5CC(N)=O)C(C)(CC(N)=O)C4CCC(N)=O)C(C)(CC(N)=O)C\3CCC(N)=O)C(C)(C)C/2CCC(N)=O.[CH2-]C1OC(n2cnc3c(N)ncnc32)C(O)C1O.[Co] (some centres undefined) 4.65%, O=C1OC(CO)C(O)C(O)C1O (centres undefined) 2.91%, CNC1C(OC2C(O[C@@H]3C(O)C(O)[C@@H](N=C(N)N)C(O)C3N=C(N)N)OC(C)[C@@]2(O)CO)OC(CO)C(O)C1O (some centres undefined) 1.68%, COc1cc(C2c3cc4c(cc3C(O[C@@H]3OC5COC(c6cccs6)OC5C(O)C3O)C3COC(=O)C23)OCO4)cc(OC)c1O (some centres undefined) 1.05%, Nc1nc2ncc(CNc3ccc(C(=O)NC(CCC(=O)O)C(=O)O)cc3)nc2c(=O)[nH]1 (centres undefined) 1.81%
